Most compounds without a hit are left out; they make up all but 7.3% or so of the library.
HCMV inh – qHTS Assay for inhibitors of the human cytomegalovirus (HCMV); AID 1259415, 2018; actives 4.5% (n = 410,000); activity change, negative = inhibition, % at 57.5 µM; HFF cells, HCMV-luciferase reporter, 72 h; hits give low values; in the data active means activity change below about -60%; inconclusive means no clear call, values can overlap the other calls; inactive means above about -39%
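Two-dose cell screen: HFF monolayers treated with compounds and infected with luciferase-expressing HCMV at 1 PFU/cell, 72 h at 37C, then lysed for luciferase measurement.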
VACV mCherry inh – qHTS for Stage-Specific Inhibitors of Vaccinia Orthopoxvirus: mCherry Reporter Primary qHTS; actives 0.63% (n = 310,000); Potency, µM (doses to about 36.5 µM), for the others: at the top dose activity change, negative = inhibition, most hits filed as inhibitors; Vaccinia virus mCherry reporter infection, fluorescence; AID 720579, 2013; calls by dose curve; tested in A549 cells; further: potency means the concentration at half of the fitted maximal effect; nearly all actives have a fitted effect of over 35% in size
HCV inhibitor – qHTS Assay for Inhibitors of Hepatitis C Virus (HCV) | Huh7.5.1 HCVcc-Cre infection, luciferase reporter, 44 h | Potency, µM (series often up to 41.8 µM), for inactives: top-dose activity change, negative = inhibition, usual class: inhibitors | actives 3.4% (n = 340,000); active means well fitted inhibition curve with a large enough effect; inconclusive means small, poorly fitted or top-dose-only effect, or another doubt; inactive means no such curve, though single readings can be large or run the other way; further: potency means the concentration at half of the fitted maximal effect
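Seed cells (1,000/well) for 4 h; treat with compound and infect with HCVcc-Cre, moi about 0.5. Incubate 44 h, then detect luciferase activity.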
Vaccinia Venus – qHTS for Stage-Specific Inhibitors of Vaccinia Orthopoxvirus: Venus Reporter Primary qHTS | Potency, µM (highest dose often 36.5 µM), for inactives: at the top dose activity change, negative = inhibition, most hits filed as inhibitors | Vaccinia virus Venus reporter expression, fluorescence | actives 0.46% (n = 330,000); calls by dose curve; tested in A549 cells; further: potency means the concentration at half of the fitted maximal effect; nearly all actives have a fitted effect of over 30% in size
FMDV inh – High Throughput Screening for Foot and Mouth Disease Virus Antivirals; FMDV antiviral cell-based qHTS; Potency, µM (highest dose often 57.9 µM), for the others: at the top dose activity change, negative = inhibition, actives largely listed as inhibitors; actives 1.2% (n = 410,000); AID 1159524, 2015; calls by dose curve; tested in HEK293T cells; further: read-out not given here; potency means the concentration at half of the fitted maximal effect; nearly all actives have a fitted effect of over 45% in size
Starred values were filed as active, the others as inactive; i = inactive; ? = inconclusive; nt = no result shown; [ ] = remark or other dose. On the % scale 0 is the no-effect control and ±100 the full control effect.

SMILES	HCMV inh	VACV mCherry inh	HCV inhibitor	Vaccinia Venus	FMDV inh
COc1ccc(-c2nsc3c(N4CCCCC4C)ncnc23)cc1 (stereo unspecified)	-97*	i	?	-6%	0.032µM*
O=C(NCc1ccccc1)c1ccc(CSc2nc3cccnc3n2Cc2cccc(F)c2)cc1	-67*	-24%	nt	-2%	0%
Cn1cc([N+](=O)[O-])c(C(=O)Nc2ccc(C(=O)N3CCCCC3)cc2)n1	-34	-24%	-6%	-10%	13%
CC(C)CC1NC(=S)N(Cc2ccccc2)C1=O (stereo unspecified)	-100*	nt	?	nt	11%
COC(=O)Cn1cnc2c(NC(=O)c3ccccc3)ncnc21	10	nt	nt	nt	nt
CC(C)c1ccc(C2c3c(-c4ccccc4O)n[nH]c3C(=O)N2CCc2ccccc2)cc1 (stereo unspecified)	-100*	-3%	nt	?	-7%
COc1ccc(NC(=O)C2Cc3c(-c4cccc(F)c4)ccnc3O2)cc1 (stereo unspecified)	-81*	-24%	nt	-14%	-15%
CCOC(=O)N1CCN(C(=O)c2ccc(Oc3ccc([N+](=O)[O-])cc3)cc2)CC1	-83*	-11%	?	-15%	?
CCn1c(-c2cccc(OC)c2)nc2cc(NC(C)=O)cc(C(=O)N3CCC[C@H]3C(=O)OC)c21	nt	-8%	nt	0%	-6%
Cc1nc2cc(-c3ccccc3)sc2c(=O)n1N	-89*	-16%	-14%	-5%	7.1µM*
COc1ccc(Nc2nc3ccccc3n3cnnc23)cc1	36	-14%	20µM*	-12%	-22%
COc1ccccc1C(=O)Nc1ccc(S(=O)(=O)NC2=NCCCCC2)cc1	-60*	i	-25%	-11%	7%
COc1ccc(Br)cc1CNC(=O)c1ccc2c(c1)nc1n2CCCCC1	-60*	-20%	nt	-9%	5%
O=C(NC(=S)Nc1ccc(N2CCOCC2)cc1)c1cccc(Cl)c1	20	-4%	25µM*	-24%	-12%
CCCCNc1ncnc2oc(-c3ccco3)c(-c3ccco3)c12	nt	-24%	nt	-30%	nt
CN(C)C(=O)c1cccc(-c2cccc(-c3nc(C(=O)NCc4ccccc4)cc4c3[C@@H](CCO)N(S(=O)C(C)(C)C)C4)c2)c1 (stereo partly specified)	-61*	11%	nt	-11%	-16%
O=C(c1ccco1)N1N=C(c2ccc(Br)cc2)CC1c1ccco1 (stereo unspecified)	147	nt	?	nt	-29%
COc1ccc(NS(=O)(=O)c2cc(NC(=O)Cc3c(F)cccc3Cl)ccc2OC)cc1	-29	-12%	13µM*	-18%	33%
CC(=O)N1N=C(c2cccc(NS(=O)(=O)c3ccc(C)cc3)c2)CC1c1ccco1 (stereo unspecified)	-21	-4%	3.2µM*	-16%	-29%
COc1ccc(CCn2c(=N)c(C(=O)NCC3CCCO3)cc3c(=O)n4ccccc4nc32)cc1 (stereo unspecified)	-112*	nt	12%	nt	-25%
O=C(OCCN1C(=O)c2cccc3c(N4CCOCC4)ccc(c23)C1=O)c1ccccc1Cl	?	i	?	-11%	?
COC(=O)CC1c2cc(OC)c(OC)cc2CCN1C(=O)Nc1ccc(C)cc1Cl (stereo unspecified)	34	-10%	nt	-1%	-12%
Nc1nnc(-c2ccncc2)s1	-28	nt	-6%	nt	8%
COc1cccc(CNC(=O)Cn2c(=O)n3nc(-c4cccc(C)c4)nc3c3ccccc32)c1	62	-2%	nt	-1%	15%
CCOC(=O)[C@]12Cc3cc(C)ccc3[C@H]1N(Cc1ccccc1)C(=O)c1cc(OC)ccc12	-35	-28%	nt	?	?
SMILES	HCMV inh	VACV mCherry inh	HCV inhibitor	Vaccinia Venus	FMDV inh
CN(C)CC(C(=O)Cc1ccccc1)c1ccccc1 (stereo unspecified)	-97*	-23%	9%	?	28µM*
N#C/C(=C/c1ccc(-c2cccc([N+](=O)[O-])c2)o1)C(=O)Nc1nc(-c2cccs2)cs1	-31	-4%	-19%	-11%	-17%
COC(=O)c1ccc(CSc2nc3ccccc3c(=O)n2-c2ccccc2)o1	-14	nt	?	-18%	?
CN(C)CCNc1nccc(N2CCN(C)CC2)n1	nt	-5%	nt	-14%	nt
CCCCN(C)c1nnc(NC(=O)Nc2cccc(C(C)=O)c2)s1	-21	?	nt	?	-20%
CCN(CC)c1ccc(/C=N/NC(=O)c2c(Cl)cnn2C)c(O)c1	-101*	1.1µM*	3.5µM*	?	21%
CCOC(=O)N1CCN(c2ccnc3cc(Cl)ccc23)CC1	-63*	-5%	-5%	-7%	-19%
C[C@@H](NC(=O)[C@@H]1[C@@H](CO)[C@@H]2Cn3c(cccc3=O)[C@@H]2N1C(=O)C1CC1)c1ccccc1	1	nt	nt	nt	nt
Cc1ccc(C)c(C(=O)COC(=O)c2n[nH]c3ccccc23)c1	-61*	-24%	-27%	-15%	58%
Cc1ccnc2ccc(I)cc12	nt	-20%	nt	-9%	nt
O=C(CCSCc1cccc(Cl)c1)NCc1ccccc1Cl	-9	-7%	nt	-10%	-2%
Cc1nc(-c2ccc(C(=O)Nc3ccc(F)cc3)cc2)cs1	?	i	?	-20%	-16%
Cc1nc(N2CCN(C(=O)c3ccc(Cl)cc3)CC2)c(C#N)c2c1COC(C)(C)C2	-36	nt	?	?	?
CCOC(=O)N1CCN(C(=O)C2CCCN(Cc3nc(-c4ccc(Cl)cc4)oc3C)C2)CC1 (stereo unspecified)	?	?	1.4µM*	?	?
CN(C(=O)c1cccc(NC(=O)Cc2ccc([N+](=O)[O-])cc2)c1)C1CCCCC1	?	?	3.2µM*	?	?
CCN(CC)S(=O)(=O)c1ccc(C)c(NCC(=O)Nc2ccc(C#N)c(Cl)c2)c1	?	-20%	13µM*	?	-43%
COc1ccc(Cc2noc(CN3CCN(Cc4cccc(Cl)c4)CC3)n2)cc1OC	-37	-8%	?	-15%	?
CCCC(C(=O)Nc1cc(C)c(Cl)cc1OC)N1Cc2ccccc2C1=O (stereo unspecified)	-7	-15%	nt	-11%	-14%
COc1ccccc1-c1cc2c(Nc3cccc(S(C)(=O)=O)c3)nccc2[nH]1	-26	nt	nt	nt	nt
Nc1ncc(S(=O)(=O)NCc2cccc(Cl)c2)cn1	17	-12%	nt	-3%	-1%
COc1ccc(-n2ncc3c(N(C)C4CCCCC4)ncnc32)cc1	-88*	?	7%	-22%	10µM*
Cc1ccc(NC(=O)C(Cc2ccccc2)N2Cc3ccccc3C2=O)cc1Cl (stereo unspecified)	-32	i	nt	-8%	-3%
COc1ccccc1NC(=O)Cn1nnc(-c2ccccc2NS(=O)(=O)c2ccccc2)n1	-67*	?	?	-29%	?
CCCNC(=O)N1CCN(c2nc(C(C)C)c3c(c2C#N)CC(C)(C)OC3)CC1	-66*	-9%	?	?	?
Cc1cc[n+](C2=C([O-])c3ccccc3C(=O)/C2=N\S(=O)(=O)c2cccs2)cc1C	4	-14%	11µM*	-17%	-24%
Cc1cc(F)ccc1N1CCC(N2CCN(C(C)C)C(CCO)C2)CC1 (stereo unspecified)	-12	-5%	?	-9%	-7%
O=C(c1ccc2ncsc2c1)N1CCN(c2ccccc2Cl)CC1	?	-1%	7%	-11%	-20%

Screening data from PubChem BioAssay.
